Screening results from PubChem BioAssay.
This is a sample that favours compounds with a hit; in the whole collection about 1.7% have one here.
HEK293 tox: qHTS of GLP-1 Receptor Inverse Agonists: Cytotox Screen. 0.13% of 410,000 active. Potency, µM (top dose mostly 38.3 µM), usual class: inhibitors. AID 624418, 2012. HEK293 cAMP-luciferase reporter cells, luminescence, 24 h;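 note: loss of luciferase light is scored as toxicity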
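Quantitative HTS format, 1536 wells, 200 cells/uL seeded. Compounds: 23 nL, 24 h, 37 °C. Detection: luciferase reagent, luminescence at 12 min RT; decreased signal taken as cytotoxic.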
PTHR1 agonist: qHTS for PTHR1 Agonists: Primary Screen; Parathyroid hormone/parathyroid hormone-related peptide receptor (Homo sapiens), Q03431; HEK293 GP2 PTHR1 cells, GloSensor cAMP luminescence, 1 h; Potency, µM (doses to about 115 µM), actives largely listed as activators; 0.075% of 410,000 active; AID 743266, 2014; note: nearly all actives have a fitted effect of over 55% in size
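HEK-293-derived GP2 cells expressing PTHR1 and a GloSensor cAMP reporter, 3,000/well, plated overnight, given luciferin plus IBMX (each 0.5 mM as added) for 1 h at 37 °C, then compound for 1 h at 37 °C. Luminescence was read after 15 min at room temperature.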
GLP1R inv ag: qHTS of GLP-1 Receptor Inverse Agonists (Inhibition Mode); AID 624417, 2012; 1.6% of 410,000 active; Potency, µM (highest dose often 38.3 µM), hits mostly inhibitors; HEK293 GLP-1R CRE-luciferase, luminescence, 24 h; GLP-1R form is constitutively active; note: nearly all actives have a fitted effect of over 55% in size
Target sequence (P43220 whole entry, looked up): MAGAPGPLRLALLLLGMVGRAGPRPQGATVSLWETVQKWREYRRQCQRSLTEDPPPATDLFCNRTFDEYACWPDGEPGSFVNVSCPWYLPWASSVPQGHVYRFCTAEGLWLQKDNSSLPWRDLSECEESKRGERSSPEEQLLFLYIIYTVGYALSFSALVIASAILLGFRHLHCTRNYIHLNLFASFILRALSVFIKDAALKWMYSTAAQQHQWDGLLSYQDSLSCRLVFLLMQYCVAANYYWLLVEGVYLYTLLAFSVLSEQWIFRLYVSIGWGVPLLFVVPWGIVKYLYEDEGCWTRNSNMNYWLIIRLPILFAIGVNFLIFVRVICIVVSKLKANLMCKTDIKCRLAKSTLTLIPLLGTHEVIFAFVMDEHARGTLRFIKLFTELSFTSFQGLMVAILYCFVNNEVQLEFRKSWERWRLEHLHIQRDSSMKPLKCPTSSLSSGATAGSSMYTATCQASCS
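Assay principle: reduced luminescence from a cAMP-responsive reporter in HEK293 cells co-expressing a constitutively active GLP-1R. Conditions: 24 hr compound incubation, 37 deg C, 5% CO2.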
GLP1R ag: qHTS of GLP-1 Receptor Agonists | HEK293 GLP-1R CRE-luciferase, luminescence, 4-6 h; cells express a hypersensitive GLP-1R form | 0.007% of 380,000 active | Glucagon-like peptide 1 receptor (Homo sapiens), P43220 | Potency, µM (titrated, usually from 45.6 µM), usual class: activators | AID 624172, 2012
Hits are given with their value; . = inactive; ? = inconclusive; / = no result shown; [ ] = remark or other dose. Calls come from the whole dose curve; as a rule, active = well fitted curve in the direction sought with a large enough effect; inconclusive = small, poorly fitted or top-dose-only effect, or another doubt; inactive = no such curve, though single readings can be large; an effect the other way counts as inactive or inconclusive.

SMILES	HEK293 tox	PTHR1 agonist	GLP1R inv ag	GLP1R ag
CCN1CCN(c2nc(-c3ccccc3)nc3ccccc23)CC1	.	.	?	.
Cc1ccc(C)c(CSc2cn(CCNC(=O)c3ccccc3F)c3ccccc23)c1	.	.	?	.
Cc1cccc(CN(CC(=O)N/N=C/c2ccco2)S(=O)(=O)c2ccc(Cl)cc2)c1	.	.	?	.
CCc1ccccc1NC(=S)NCCSc1ccc(Cl)cc1	?	.	7.1µM	.
COc1ccc(C(=O)NC(=S)N2CCN(c3ccccc3OC)CC2)cc1	4.5µM	.	?	.
Cc1ccc(S(=O)(=O)N2CCC(=O)N(C(COCc3ccc(Cl)cc3)Cc3ccccc3)CC2)cc1 (configuration not stated)	.	.	11µM	.
Cn1cc(CN2CCCC(C(=O)Nc3ccc(-c4cccc(F)c4)cc3)C2)cn1 (configuration not stated)	.	.	4.5µM	.
Cc1ccc(NC(=S)NCCSc2ccc(Cl)cc2)c(C)c1	?	.	10µM	.
O=C(CCC1CCCC1)N1CCc2c([nH]c3ccccc23)C1c1ccc(F)cc1 (configuration not stated)	.	.	?	/
COc1ccc([C@@H]2CC(=O)c3c(O)cc(O[C@H]4O[C@@H](CO[C@H]5O[C@@H](C)[C@@H](O)[C@@H](O)[C@@H]5O)[C@@H](O)[C@@H](O)[C@@H]4O)cc3O2)cc1O	/	/	/	.
CCOc1ccc(CNC(=O)C2CCN(S(=O)(=O)c3cn(C)cn3)CC2)cc1OC	.	.	.	/
Cc1ccc(CN2CCC(C(=O)Nc3cccc(-c4cccc(F)c4)c3)CC2)o1	.	.	?	.
Cc1cccc(NC(=O)c2cn(-c3ccccc3)nc2-c2ccccc2)c1C	.	.	4.5µM	/
Cc1nc2c(sc3nc(N4CCOCC4)c4c(c32)CC(C)(C)OC4)c(-c2ccc(Cl)cc2)c1C(=O)O	.	.	4.47µM	.
CCOC(=O)C1(CC2CC2)CCN(C(=O)c2cc(C3CC3)nc3ccccc23)CC1	.	.	10µM	.
CC1(C)CN(c2ccccc2)N(C(=O)c2ccc(C#N)cc2)C1=O	.	.	3.2µM	.
COc1ccc(S(=O)(=O)n2nc(-c3ccco3)nc2NCc2ccc(OC)c(OC)c2)cc1	.	.	.	/
CC1(c2ccc(O)cc2)NC(=O)N(c2ccccc2)N1 (configuration not stated)	.	.	3.16µM	.
CCOC(=O)c1ccc(NC(=O)CCc2c(C)nc3c(c(C)nn3C(C)(C)C)c2C)cc1	.	.	7.94µM	.
CN(CCOc1cccc(C(F)(F)F)c1)Cc1ccccc1	?	.	10µM	.
Cc1c(CCOC(=O)C2C3CC4CC(C3)CC2C4)sc[n+]1CC(=O)c1ccc(Br)cc1 (configuration not stated)	?	.	11µM	.
Cc1ccccc1NC(=O)c1cn(-c2ccccc2)nc1-c1ccccc1	.	.	10µM	.
Cc1cccc(N2CCN(C(=O)c3ccc4c(c3)OCCO4)CC2)c1C	.[7.66 µM]	.	.[7.66 µM]	.
CC(O)C(NS(=O)(=O)c1ccc(Cl)cc1)C(=O)OCC(=O)c1c[nH]c2ccccc12 (configuration not stated)	.	.	5.62µM	.
Cn1nc(-c2ccccn2)nc2c(=O)n(C)c(=O)nc1-2	?	.	3.16µM	.
SMILES	HEK293 tox	PTHR1 agonist	GLP1R inv ag	GLP1R ag
CCc1ccc(NC(=O)N(Cc2c[nH]c3ccccc23)C2CCCCCC2)cc1	.	.	.	/
Cc1cc(Cl)c(OCCOCCN2CCN(C)CC2)c(Br)c1	.	.	?	.
Cc1cc(SCC(=O)N2CCCC2=O)nc2c(C)cccc12	.	.	.	.
Cc1cc(C)nc(SSc2nc(C)cc(C)n2)n1	?	.	?	.
CCOC(=O)Cc1ccc(NC(=O)Nc2nnc(N3CCCCC3C)s2)cc1 (configuration not stated)	.	.	?	/
COc1ccccc1N1CCN(C(=S)NC(=O)c2ccc([N+](=O)[O-])cc2)CC1	.	.	.	.
Cc1c(CCOC(=O)c2ccc(Cl)cc2Cl)sc[n+]1CC(=O)c1ccc(Br)cc1	?	.	10µM	.
O=C(CSCc1ccc(F)cc1)N1CCc2c([nH]c3ccccc23)C1c1ccc(F)cc1 (configuration not stated)	.	.	4.47µM	/
CCOc1cc2sc(N3CCC(C(=O)Nc4ccccc4C(=O)OC)CC3)nc2cc1Br	.	.	.	/
CC1C/C(=C/c2ccccn2)C(=O)/C(=C/c2ccccn2)C1 (configuration not stated)	4.47µM	.	.	.
Cc1cccc(COCC(Cc2ccccc2)N2CCN(C(=O)c3cccc(Cl)c3)CCC2=O)c1 (configuration not stated)	?	.	?	.
C[C@H](CO)N1C[C@H](C)[C@@H](CN(C)S(=O)(=O)c2cccs2)Oc2c(NS(=O)(=O)c3cn(C)cn3)cccc2C1=O	.	.	.	.
